# Source: PubChem BioAssay (EPA / NIEHS)
# Where “and” joins values, the source holds several entries; their conditions need not be identical. Equal values may be shown once. Results filed as inconclusive are left out. Calls of active or inactive are those of the source. Rule for the calls: active = hit-call score of the fitted dose curve at least 0.9, where 1 is the maximum; inconclusive = response in the unintended direction; inactive = score below 0.9.
# How the values were obtained:
# [1] = biological target: human Acid Phosphatase 1 (ACP1), ACP1 (gene 52) (UniProt P24666); test: NVS_ENZ_hACP1: NovaScreen (NVS) Enzymatic Assay for human Acid Phosphatase 1 (ACP1) (AID 2283136)
# human Acid Phosphatase 1 (ACP1), ACP1 (gene 52), sequence (P24666 whole entry, looked up): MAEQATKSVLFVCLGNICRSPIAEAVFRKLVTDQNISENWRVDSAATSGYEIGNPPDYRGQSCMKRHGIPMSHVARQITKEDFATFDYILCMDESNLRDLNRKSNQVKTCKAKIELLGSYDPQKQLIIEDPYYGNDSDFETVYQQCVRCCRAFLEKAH
# Procedure, shortened: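 Cell-free fluorescence read-out of phosphatase activity, substrate and product separated by mobility shift, taken 1.5 h after compound addition; protein produced in Sf9. Single 25 uM duplicate screen, followed by concentration series for actives, scored as signal loss relative to DMSO.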
# [2] = biological target: Caspase-3 (Homo sapiens) (UniProt P42574); test: NVS_ENZ_hCASP3: NovaScreen (NVS) Enzymatic Assay for human Caspase 3 (CASP3) (AID 2283139)
# Caspase-3 (Homo sapiens), sequence (P42574 whole entry, looked up): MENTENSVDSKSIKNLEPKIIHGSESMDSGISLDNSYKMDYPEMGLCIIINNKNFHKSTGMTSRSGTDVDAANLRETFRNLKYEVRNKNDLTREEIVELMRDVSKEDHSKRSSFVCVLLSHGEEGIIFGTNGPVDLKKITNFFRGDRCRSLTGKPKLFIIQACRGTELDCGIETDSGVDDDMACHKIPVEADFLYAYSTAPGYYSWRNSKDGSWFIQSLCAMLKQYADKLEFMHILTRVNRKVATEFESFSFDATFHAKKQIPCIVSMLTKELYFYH
# Procedure, shortened: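 Single-concentration screening at 25 uM in duplicate, with concentration-response follow-up to a 50 uM maximum for chemicals passing the threshold. Caspase-3 (human, E. coli-expressed) activity was read as substrate fluorescence after 1 h, with loss of signal relative to DMSO.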
# [3] = biological target: human Elastase, ELANE (gene 1991) (UniProt P08246); test: NVS_ENZ_hElastase: NovaScreen (NVS) Enzymatic Assay for human Elastase (AID 2283153)
# human Elastase, ELANE (gene 1991), sequence (P08246 whole entry, looked up): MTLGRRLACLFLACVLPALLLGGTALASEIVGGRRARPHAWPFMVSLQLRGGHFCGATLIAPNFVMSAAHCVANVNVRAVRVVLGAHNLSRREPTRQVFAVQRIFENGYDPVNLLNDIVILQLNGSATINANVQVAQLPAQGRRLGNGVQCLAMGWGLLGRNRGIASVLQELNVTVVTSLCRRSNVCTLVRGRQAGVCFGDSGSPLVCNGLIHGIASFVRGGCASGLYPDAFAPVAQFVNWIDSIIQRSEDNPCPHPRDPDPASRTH
# Procedure, shortened: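 Concentration-response to 50 uM max, run singly for chemicals passing a threshold (e.g., 30% inhibition) in a duplicate 25 uM single-point screen. Neutrophil-derived human elastase, absorbance read-out of enzyme activity at 1.5 h; DMSO baseline.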
# [4] = biological target: human FYN Proto-Oncogene, Src family Tyrosine Kinase (Fyn), FYN (gene 2534) (UniProt P06241); test: NVS_ENZ_hFyn: NovaScreen (NVS) Enzymatic Assay for human FYN Proto-Oncogene, Src family Tyrosine Kinase (Fyn) (AID 2283161)
# Procedure, shortened: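 Cell-free kinase activity read by fluorescence after mobility-shift separation of substrate and product, 1 h post-dose. Initial single concentration 25 uM in duplicate, then concentration-response follow-up; DMSO baseline.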
# [5] = biological target: human Esterase Plasma (ES), BCHE (gene 590) (UniProt P06276); test: NVS_ENZ_hES: NovaScreen (NVS) Enzymatic Assay for human Esterase Plasma (ES) (AID 2283157)
# human Esterase Plasma (ES), BCHE (gene 590), sequence (P06276 whole entry, looked up): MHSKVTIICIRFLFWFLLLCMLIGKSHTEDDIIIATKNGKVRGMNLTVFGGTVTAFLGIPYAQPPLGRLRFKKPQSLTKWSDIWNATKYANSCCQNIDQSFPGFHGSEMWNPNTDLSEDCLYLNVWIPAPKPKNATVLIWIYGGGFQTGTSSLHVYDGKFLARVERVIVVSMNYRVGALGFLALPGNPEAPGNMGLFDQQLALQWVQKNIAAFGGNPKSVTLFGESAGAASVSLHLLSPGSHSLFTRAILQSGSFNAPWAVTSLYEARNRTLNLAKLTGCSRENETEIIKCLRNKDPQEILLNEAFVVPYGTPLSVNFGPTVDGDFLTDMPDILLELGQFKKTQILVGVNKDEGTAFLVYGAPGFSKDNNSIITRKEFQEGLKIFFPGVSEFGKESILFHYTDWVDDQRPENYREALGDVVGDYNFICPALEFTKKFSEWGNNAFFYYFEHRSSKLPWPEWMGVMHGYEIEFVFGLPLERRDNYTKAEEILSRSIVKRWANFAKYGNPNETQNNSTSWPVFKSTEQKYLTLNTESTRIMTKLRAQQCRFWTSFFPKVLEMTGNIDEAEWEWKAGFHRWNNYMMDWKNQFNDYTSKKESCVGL
# Procedure, shortened: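 Screening ran at 25 uM in duplicate, followed by singleton concentration series reaching 50 uM for actives. Human plasma protein, colorimetric detection, 0.25 h exposure, DMSO negative control.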
# [6] = biological target: human Ephrin type-B Receptor 1 (EphB1), EPHB1 (gene 2047) (UniProt P54762); test: NVS_ENZ_hEphB1: NovaScreen (NVS) Enzymatic Assay for human Ephrin type-B Receptor 1 (EphB1) (AID 2283154)
# human Ephrin type-B Receptor 1 (EphB1), EPHB1 (gene 2047), sequence (P54762 whole entry, looked up): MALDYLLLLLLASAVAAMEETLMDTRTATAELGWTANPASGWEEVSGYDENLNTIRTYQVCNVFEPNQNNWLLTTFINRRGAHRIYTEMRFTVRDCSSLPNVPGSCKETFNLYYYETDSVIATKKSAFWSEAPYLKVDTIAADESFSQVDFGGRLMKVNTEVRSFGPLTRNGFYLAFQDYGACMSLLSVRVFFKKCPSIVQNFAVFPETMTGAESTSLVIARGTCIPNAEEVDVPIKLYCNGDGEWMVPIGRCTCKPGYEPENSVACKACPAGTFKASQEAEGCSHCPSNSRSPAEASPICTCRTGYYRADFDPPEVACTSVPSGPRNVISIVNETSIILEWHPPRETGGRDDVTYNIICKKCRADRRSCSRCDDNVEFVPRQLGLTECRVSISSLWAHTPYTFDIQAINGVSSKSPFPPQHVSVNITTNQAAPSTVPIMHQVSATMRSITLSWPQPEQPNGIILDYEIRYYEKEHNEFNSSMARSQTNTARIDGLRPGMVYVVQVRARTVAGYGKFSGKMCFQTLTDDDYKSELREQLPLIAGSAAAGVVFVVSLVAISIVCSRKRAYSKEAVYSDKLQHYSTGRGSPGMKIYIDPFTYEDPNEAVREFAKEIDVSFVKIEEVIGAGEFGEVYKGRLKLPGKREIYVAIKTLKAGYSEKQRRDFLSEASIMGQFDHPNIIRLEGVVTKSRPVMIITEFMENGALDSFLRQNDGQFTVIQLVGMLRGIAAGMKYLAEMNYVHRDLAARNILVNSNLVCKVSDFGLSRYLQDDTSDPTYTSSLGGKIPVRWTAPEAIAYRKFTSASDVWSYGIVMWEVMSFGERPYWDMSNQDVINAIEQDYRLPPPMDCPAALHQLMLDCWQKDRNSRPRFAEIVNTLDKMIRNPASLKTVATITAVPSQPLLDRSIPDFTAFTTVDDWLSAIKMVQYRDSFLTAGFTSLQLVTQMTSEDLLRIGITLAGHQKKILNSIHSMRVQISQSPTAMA
# Procedure, shortened: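 Recombinant EphB1 activity read by fluorescence after mobility-shift separation of product from substrate, 1 h post-dosing. Compounds screened in duplicate at 25 uM; inhibition scored as signal loss relative to DMSO.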
# [7] = biological target: human Casein Kinase 1-delta (CK1D), CSNK1D (gene 1453) (UniProt P48730); test: NVS_ENZ_hCK1D: NovaScreen (NVS) Enzymatic Assay for human Casein Kinase 1-delta (CK1D) (AID 2283148)
# Procedure, shortened: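 Recombinant human CK1-delta, cell-free; fluorescent substrate with electrophoretic mobility-shift separation of product, read 1 h after dosing. Single 25 uM duplicate screen, then concentration-response up to 50 uM; loss of signal vs DMSO.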
# [8] = biological target: human Beta-secretase (BACE), BACE1 (gene 23621) (UniProt P56817); test: NVS_ENZ_hBACE: NovaScreen (NVS) Enzymatic Assay for human Beta-secretase (BACE) (AID 2283140);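 note: hits are inhibitors that reduce fluorescent substrate signal versus DMSO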
# human Beta-secretase (BACE), BACE1 (gene 23621), sequence (P56817 whole entry, looked up): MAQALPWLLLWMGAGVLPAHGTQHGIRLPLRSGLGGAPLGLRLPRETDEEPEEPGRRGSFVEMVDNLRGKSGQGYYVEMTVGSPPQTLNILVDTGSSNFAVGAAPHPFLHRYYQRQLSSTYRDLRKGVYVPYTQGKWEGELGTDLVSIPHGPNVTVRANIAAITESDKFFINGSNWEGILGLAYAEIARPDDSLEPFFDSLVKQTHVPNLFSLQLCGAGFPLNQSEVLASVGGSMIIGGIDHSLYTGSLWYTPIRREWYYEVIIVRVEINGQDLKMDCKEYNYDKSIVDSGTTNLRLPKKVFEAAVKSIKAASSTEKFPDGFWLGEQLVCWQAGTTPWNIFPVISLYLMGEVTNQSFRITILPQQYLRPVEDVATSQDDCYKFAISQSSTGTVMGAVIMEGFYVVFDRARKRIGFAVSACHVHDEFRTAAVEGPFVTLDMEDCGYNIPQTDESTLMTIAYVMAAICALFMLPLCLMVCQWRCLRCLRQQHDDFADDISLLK
# Procedure, shortened: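 Fluorescence intensity read-out of protease activity defines this endpoint; signal loss relative to DMSO baseline marks inhibition. Recombinant enzyme from SF9 cells, cell-free format, 1 h exposure. Single-concentration duplicate screen (25 uM) precedes concentration-series follow-up.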
# [9] = biological target: CDK2 (gene 1017) (UniProt P24941); test: NVS_ENZ_hCDK2: NovaScreen (NVS) Enzymatic Assay for human Cyclin-Cependent Kinase 2 (CDK2) (AID 2283144)
# Procedure, shortened: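 Compounds screened in duplicate at 25 uM, then in singleton concentration-response to a maximum of 50 uM, against recombinant CDK2; kinase activity read 1 hr after dosing by fluorescence with mobility-shift separation of substrate and product.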
# [10] = biological target: human Colony Stimulating Factor 1 Receptor (CSF1R), CSF1R (gene 1436) (UniProt P07333); test: NVS_ENZ_hCSF1R: NovaScreen (NVS) Enzymatic Assay for human Colony Stimulating Factor 1 Receptor (CSF1R) (AID 2283150)
# human Colony Stimulating Factor 1 Receptor (CSF1R), CSF1R (gene 1436), sequence (P07333 whole entry, looked up): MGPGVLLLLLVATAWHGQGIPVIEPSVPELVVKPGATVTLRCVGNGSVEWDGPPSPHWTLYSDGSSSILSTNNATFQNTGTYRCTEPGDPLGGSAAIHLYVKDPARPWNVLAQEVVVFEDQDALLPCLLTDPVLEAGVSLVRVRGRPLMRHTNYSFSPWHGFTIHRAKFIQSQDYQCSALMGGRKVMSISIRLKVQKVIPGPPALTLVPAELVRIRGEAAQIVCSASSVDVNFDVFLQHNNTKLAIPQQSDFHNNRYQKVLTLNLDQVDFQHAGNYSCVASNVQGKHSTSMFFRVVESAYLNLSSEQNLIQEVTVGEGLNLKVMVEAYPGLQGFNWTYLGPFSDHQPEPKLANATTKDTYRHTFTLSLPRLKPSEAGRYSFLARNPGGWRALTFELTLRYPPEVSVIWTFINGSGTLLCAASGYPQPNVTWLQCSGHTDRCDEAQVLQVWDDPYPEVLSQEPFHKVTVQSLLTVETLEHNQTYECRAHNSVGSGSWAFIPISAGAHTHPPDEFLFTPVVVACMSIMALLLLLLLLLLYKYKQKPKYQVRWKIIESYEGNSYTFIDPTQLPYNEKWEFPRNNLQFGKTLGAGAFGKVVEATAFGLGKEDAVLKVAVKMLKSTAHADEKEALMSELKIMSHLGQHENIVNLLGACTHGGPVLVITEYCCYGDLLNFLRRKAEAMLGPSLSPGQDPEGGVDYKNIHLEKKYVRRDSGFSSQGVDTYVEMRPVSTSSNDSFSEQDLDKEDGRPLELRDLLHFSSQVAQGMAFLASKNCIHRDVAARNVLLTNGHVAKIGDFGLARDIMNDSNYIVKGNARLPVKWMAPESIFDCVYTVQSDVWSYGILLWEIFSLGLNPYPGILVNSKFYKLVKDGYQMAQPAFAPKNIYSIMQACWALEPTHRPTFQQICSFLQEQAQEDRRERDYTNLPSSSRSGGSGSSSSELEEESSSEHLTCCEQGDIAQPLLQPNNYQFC
# Procedure, shortened: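 Compounds screened in duplicate at 25 uM, then concentration-response (top 50 uM) for those passing threshold such as 30% inhibition; recombinant CSF1R activity measured 1 h post-dosing via fluorescent substrate/product mobility-shift separation, loss of signal versus DMSO.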
# [11] = biological target: human Ephrin type-A Receptor 1 (EphA1), EPHA1 (gene 2041) (UniProt P21709); test: NVS_ENZ_hEphA1: NovaScreen (NVS) Enzymatic Assay for human Ephrin type-A Receptor 1 (EphA1) (AID 2283158);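 note: activity is signal loss versus DMSO meaning EphA1 kinase inhibition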
# human Ephrin type-A Receptor 1 (EphA1), EPHA1 (gene 2041), sequence (P21709 whole entry, looked up): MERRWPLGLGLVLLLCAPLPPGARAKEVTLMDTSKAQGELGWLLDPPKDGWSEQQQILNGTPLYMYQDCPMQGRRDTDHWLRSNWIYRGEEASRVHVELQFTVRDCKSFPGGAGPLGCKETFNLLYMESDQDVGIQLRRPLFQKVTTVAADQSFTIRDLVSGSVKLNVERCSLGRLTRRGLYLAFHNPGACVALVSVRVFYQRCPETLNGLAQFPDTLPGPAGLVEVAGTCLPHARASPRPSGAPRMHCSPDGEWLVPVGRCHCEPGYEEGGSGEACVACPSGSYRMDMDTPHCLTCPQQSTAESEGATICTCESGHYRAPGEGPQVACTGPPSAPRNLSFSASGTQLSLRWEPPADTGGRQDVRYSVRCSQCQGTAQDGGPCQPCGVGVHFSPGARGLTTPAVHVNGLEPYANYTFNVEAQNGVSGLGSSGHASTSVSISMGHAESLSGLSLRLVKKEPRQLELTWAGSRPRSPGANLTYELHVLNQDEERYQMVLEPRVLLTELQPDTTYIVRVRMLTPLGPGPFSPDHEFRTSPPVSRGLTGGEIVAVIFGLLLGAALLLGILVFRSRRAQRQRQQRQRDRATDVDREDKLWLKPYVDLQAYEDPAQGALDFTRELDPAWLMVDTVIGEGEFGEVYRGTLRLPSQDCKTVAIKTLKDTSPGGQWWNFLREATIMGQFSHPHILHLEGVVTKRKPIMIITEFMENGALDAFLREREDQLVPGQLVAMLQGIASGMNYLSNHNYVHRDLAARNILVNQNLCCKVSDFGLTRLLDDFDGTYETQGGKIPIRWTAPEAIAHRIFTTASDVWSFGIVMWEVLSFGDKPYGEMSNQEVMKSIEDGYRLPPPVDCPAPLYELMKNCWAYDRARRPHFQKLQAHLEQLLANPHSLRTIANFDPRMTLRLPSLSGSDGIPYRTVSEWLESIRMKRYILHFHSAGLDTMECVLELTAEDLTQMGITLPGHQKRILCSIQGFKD
# Procedure, shortened: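 Biochemical kinase assay run cell-free; 1 h incubation; readout is fluorescence with mobility-shift separation of product. Concentration-response up to 50 uM for actives from a 25 uM screen.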
# [12] = biological target: human AKT serine/threonine Kinase 2 (AKT2), AKT2 (gene 208) (UniProt P31751); test: NVS_ENZ_hAKT2: NovaScreen (NVS) Enzymatic Assay for human AKT serine/threonine Kinase 2 (AKT2) (AID 2283141)
# Procedure, shortened: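 Cell-free fluorescence/electrophoretic mobility shift readout of recombinant human AKT2 activity, 1 h after chemical dosing. Duplicate primary screen at 25 uM, then singleton concentration-response up to 50 uM; loss of signal versus DMSO baseline.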
# [13] = biological target: human Caspase 8 (CASP8), CASP8 (gene 841) (UniProt Q14790); test: NVS_ENZ_hCASP8: NovaScreen (NVS) Enzymatic Assay for human Caspase 8 (CASP8) (AID 2283146)
# Procedure, shortened: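 The primary screen tested compounds in duplicate at a single 25 uM concentration, with actives followed up in concentration series. Activity of recombinant (E. coli) protease was measured by fluorescence 1 h post-dose, as signal loss against DMSO.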
# [14] = biological target: human Dual Specificity Protein Phosphatase 3 (DUSP3), DUSP3 (gene 1845) (UniProt P51452); test: NVS_ENZ_hDUSP3: NovaScreen (NVS) Enzymatic Assay for human Dual Specificity Protein Phosphatase 3 (DUSP3) (AID 2283152);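 note: phosphatase activity of recombinant human DUSP3 on a fluorogenic substrate without cells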
# human Dual Specificity Protein Phosphatase 3 (DUSP3), DUSP3 (gene 1845), sequence (P51452 whole entry, looked up): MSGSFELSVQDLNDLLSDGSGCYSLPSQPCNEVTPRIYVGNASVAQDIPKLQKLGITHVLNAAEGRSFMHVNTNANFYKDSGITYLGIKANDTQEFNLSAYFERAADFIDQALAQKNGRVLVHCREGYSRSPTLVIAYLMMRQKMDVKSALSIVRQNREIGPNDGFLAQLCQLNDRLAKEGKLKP
# Procedure, shortened: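 Cell-free fluorescence-intensity enzyme activity assay with recombinant protein and substrate; loss of signal fitted relative to DMSO baseline. Primary screen in duplicate at 25 uM, actives then run in concentration series; measured 0 h after dosing.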
# [15] = biological target: human Casein Kinase 2- alpha 2 beta 2 (CK2a2b2), CSNK2A1 (gene 1457) (UniProt P68400); test: NVS_ENZ_hCK2a2b2: NovaScreen (NVS) Enzymatic Assay for human Casein Kinase 2- alpha 2 beta 2 (CK2a2b2) (AID 2283147)
# Procedure, shortened: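 Compounds were first screened in duplicate at 25 uM, and those passing the threshold were re-tested in concentration series up to a 50 uM maximum. Kinase activity of recombinant human CK2 α2β2 was measured 1 h after dosing by fluorescent substrate/product mobility-shift separation.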
compound,measurement,setting,value
O=C(O)C1(C(=O)Nc2ccc(Cl)cc2Cl)CC1,AC50,[1],39.2 µM (active)
S=C(S)NCCNC(=S)S.[Mn+2].[S-]C([S-])=NCCN=C([S-])[S-].[Zn+2],AC50,[1],4.22 µM (active) and 4.27 µM (active)
same,outcome,[2],inactive
O=C(Nc1ccc([N+](=O)[O-])cc1Cl)c1cc(Cl)ccc1O,outcome,[2],inactive
N[C@@H](Cc1cc(I)c(Oc2ccc(O)c(I)c2)c(I)c1)C(=O)O,outcome,[3],inactive
S=C([S-])NCCNC(=S)[S-].[Mn+2],outcome,[3],inactive
same,outcome,[4],inactive
CC(C)(c1ccc(O)cc1)c1ccc(O)cc1,outcome,[5],inactive
COC(=O)CSc1cc(N=c2sc(=O)n3n2CCCC3)c(F)cc1Cl,outcome,[5],inactive
CC(C)CCCCCCc1ccc(O)cc1,outcome,[4],inactive
CCCOC(=O)NCCCN(C)C,outcome,[6],inactive
CC(=O)[C@H]1CC[C@H]2[C@@H]3CCC4=CC(=O)CC[C@]4(C)[C@H]3CC[C@]12C,outcome,[7],inactive
COC(=O)c1c(Cl)nn(C)c1S(=O)(=O)NC(=O)Nc1nc(OC)cc(OC)n1,AC50,[7],21.1 µM (active)
O=C(c1ccc(O)cc1O)c1ccc(O)cc1O,outcome,[8],inactive
same,AC50,[9],17 µM (active)
same,AC50,[7],17.3 µM (active)
same,AC50,[10],11.6 µM (active)
same,AC50,[11],25 µM (active)
same,AC50,[4],15.1 µM (active)
CC1(C)C(C=C(Cl)Cl)C1C(=O)OCc1cccc(Oc2ccccc2)c1 (configuration not stated),AC50,[8],40.2 µM (active)
CCCCC(CC)COC(=O)c1ccccc1C(=O)O (configuration not stated),outcome,[7],inactive
CCNc1nc(N)nc(Cl)n1,AC50,[7],22.1 µM (active)
same,outcome,[10],inactive
CCCCCCC(C)OC(=O)COc1nc(F)c(Cl)c(N)c1Cl (configuration not stated),AC50,[8],3.29 µM (active)
O=C(c1ccccc1)C1CCCCC1,outcome,[11],inactive
OB(O)O,outcome,[12],inactive
CCOC(=O)C(C)Oc1ccc(Oc2nc3ccc(Cl)cc3o2)cc1 (configuration not stated),outcome,[6],inactive
same,outcome,[5],inactive
C[C@]12CC[C@@H]3c4ccc(O)cc4C[C@@H](CCCCCCCCCS(=O)CCCC(F)(F)C(F)(F)F)[C@H]3[C@@H]1CC[C@@H]2O (some centres not stated),outcome,[8],inactive
same,outcome,[13],inactive
same,outcome,[14],inactive
same,outcome,[11],inactive
CCCCOC(=O)C(C)Oc1ccc(Oc2ccc(C(F)(F)F)cn2)cc1 (configuration not stated),AC50,[8],25 µM (active)
same,outcome,[10],inactive
CCOC(=O)NCCOc1ccc(Oc2ccccc2)cc1,outcome,[14],inactive
same,outcome,[11],inactive
COC(=O)c1cccc(C)c1S(=O)(=O)NC(=O)Nc1nc(OCC(F)(F)F)nc(N(C)C)n1,outcome,[2],inactive
same,outcome,[13],inactive
same,outcome,[3],inactive
CCOC(=O)[C@H](C)Oc1ccc(Oc2nc3ccc(Cl)cc3o2)cc1,AC50,[10],3.18 µM (active)
c1ccc2[nH]c(-c3cscn3)nc2c1,AC50,[15],25 µM (active)
same,AC50,[7],19.8 µM (active)
same,outcome,[5],inactive
same,outcome,[11],inactive
same,outcome,[4],inactive
C#CCOC(=O)[C@@H](C)Oc1ccc(Oc2ncc(Cl)cc2F)cc1,outcome,[14],inactive
same,outcome,[3],inactive
CCCN(CCC)c1c([N+](=O)[O-])cc(C(F)(F)F)c(N)c1[N+](=O)[O-],outcome,[13],inactive
same,outcome,[6],inactive
CCN(CC)C(=O)c1cccc(C)c1,outcome,[5],inactive
CCCCCOC(=O)COc1cc(N2C(=O)C3=C(CCCC3)C2=O)c(F)cc1Cl,AC50,[8],3.5 µM (active)
same,outcome,[3],inactive
